# From PubChem BioAssay (NCATS)
# Values joined by “and” are separate entries in the source; they are usually repeats but may differ in a detail not shown here. Equal values may be shown once. Values without a mark were called inactive. Inconclusive results are not listed. Entries that show only a call come without a potency. Active and inactive are the calls of the source. Unless noted, calls come from the whole dose curve; as a rule, active = well fitted curve in the direction sought with a large enough effect; inconclusive = small, poorly fitted or top-dose-only effect, or another doubt; inactive = no such curve, though single readings can be large; an effect the other way counts as inactive or inconclusive.
# Experiments:
# [1] = target: Luciferin 4-monooxygenase (Photinus pyralis) (UniProt P08659); assay: Biochemical firefly luciferase enzyme assay for NPC (AID 624030); note: nearly all actives have a fitted effect of over 70% in size; note: potency is the fitted concentration of half-maximal effect
# Summary of the method: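 Direct inhibition of firefly luciferase enzyme (10 nM final, 50 mM Tris Acetate) assessed by luminescence within 5 minutes. Percent activity scaled between DMSO and PTC124 positive control, with concentration-effect curves classified by fit quality and response.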
# [2] = S16 Schwann cell viability assay (CellTiter-Glo assay) (AID 624031); note: nearly all actives have a fitted effect of over 70% in size; note: potency is the fitted concentration of half-maximal effect
# Summary of the method: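 Rat S16 Schwann cells without reporter constructs received compound or DMSO for 24 h at 37 °C under 5% CO2. Cellular ATP was then quantified by CellTiter-Glo luminescence, with vehicle wells defined as 0% activity and cell-free wells as reference.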
# [3] = S16 Schwann cell PMP22 intronic element firefly luciferase assay (AID 624032); note: nearly all actives have a fitted effect of over 30% in size; note: potency is the fitted concentration of half-maximal effect
# Summary of the method: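 Luciferase reporter of PMP22 intronic-element expression in stably transfected S16 rat Schwann cells, read by ONE-Glo luminescence after 24 h compound exposure at 37 C. Activity scaled between DMSO (0%) and positive-control PTC124; concentration-effect curves quality-classified.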
# [4] = S16 Schwann cell PMP22 intronic element beta-lactamase assay (AID 624044; calls by dose curve; note: nearly all actives have a fitted effect of over 15% in size; note: potency is the fitted concentration of half-maximal effect)
# Summary of the method: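 Rat S16 Schwann cells with beta-Lac driven by a PMP22 intronic element, compound-treated 24 h at 37 °C. LiveBLAzer FRET B/G read: 460 nm normalized to potassium clavulanate vs DMSO; 535 nm FRET as viability; concentration-effect curves classified.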
# [5] = qHTS assay for small molecule agonists of the antioxidant response element (ARE) signaling pathway (AID 651741; active = well fitted activation curve with a large enough effect in the signal ratio; the % refers to the signal ratio)
# Summary of the method: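 Seeding 2,000 ARE-bla HepG2 cells per well preceded a 5 h incubation at 37 C/5% CO2 and a 16 h compound exposure at 37 C. Beta-lactamase reporter activity was then quantified by fluorescence after 2 h with LiveBLAzer B/G FRET substrate.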
# [6] = qHTS assay for small molecule activators of the p53 signaling pathway (AID 651743; active = well fitted activation curve with a large enough effect in the signal ratio, not every such curve was filed as active; the % refers to the signal ratio; note: series mostly up to about 92 µM); conditions: HCT-116 p53RE-bla, beta-lactamase FRET ratio, 16 h; activation: active compounds read high
# Summary of the method: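 Screen for p53 pathway agonists uses stably transfected p53RE-bla HCT-116 cells, 4,000 per well, treated 16 h at 37 C with compounds in DMSO.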
# [7] = qHTS assay for small molecule activators of the nuclear factor-kappa B (NF-kB) signaling pathway (AID 651749; active = well fitted activation curve with a large enough effect in the signal ratio; the % refers to the signal ratio; note: series mostly up to about 77 µM); conditions: NF-kB-bla ME-180 cells, beta-lactamase FRET ratio, 16 h; active compounds read high
# Summary of the method: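 Stably transfected ME-180 line; NF-kB response element upstream of beta-lactamase. Treatment: compound or DMSO, 16 hr. Detection: fluorescent FRET substrate.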
# [8] = qHTS assay for small molecule disruptors of the mitochondrial membrane potential - 1 hr assay (AID 651754; calls by dose curve; note: nearly all actives have a fitted effect of over 35% in size)
# Summary of the method: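 Steps: seed HepG2 cells and let attach overnight; pin-transfer compound or vehicle; incubate 1 hr at 37C; add Mito-MPS dye for 30 min; read two-channel fluorescence for monomer and aggregate forms.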
# [9] = qHTS assay for small molecule disruptors of the mitochondrial membrane potential - 5 hr assay (AID 651755; calls by dose curve; note: nearly all actives have a fitted effect of over 40% in size)
# Summary of the method: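 HepG2, 2,000 cells/well, overnight attach; cpd or DMSO 5 hr, 37C/5% CO2; Mito-MPS 30 min 37C; fluor 490/535 + 540/590 nm.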
# [10] = target: Tumor necrosis factor (Homo sapiens) (UniProt P01375); assay: qHTS assay to identify small molecules that stimulate Tumor Necrosis Factor-alpha (TNF-alpha) secretion (AID 651757; active = well fitted curve in the direction sought with a large enough effect in the signal ratio; the % refers to the signal ratio)
# Summary of the method: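 Secreted TNF-alpha from compound-treated THP-1 cells (17 hrs, 37 C) was quantified with a homogeneous time-resolved fluorescence antibody assay.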
# [11] = qHTS assay for environmental chemicals that activate the Aryl hydrocarbon Receptor (AhR) signaling pathway (AID 651777); conditions: 1A2-DRE human hepatoma cells, luciferase, 24 h; activation: active compounds read high; note: nearly all actives have a fitted effect of over 15% in size
# Summary of the method: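 Measured luciferase activity, read 30 min after One-Glo addition at room temperature, from human hepatoma cells bearing a dioxin response element–CYP1A2 promoter reporter and exposed to compound for 24 hr at 37 C.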
# [12] = target: Peroxisome proliferator-activated receptor alpha (Homo sapiens) (UniProt Q07869); assay: qHTS assay for small molecule agonists of the peroxisome proliferator-activated receptor alpha (PPARalpha) signaling pathway (AID 651778); conditions: PathHunter PPARalpha complementation, chemiluminescence, 6 h; active compounds read high
# Summary of the method: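 Chemiluminescence from complemented enzyme reported PPARalpha activation in cells after 6 hr of compound treatment at 37 C. The detection reagent was incubated for 60 min at room temperature, and compounds were scored as agonists.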
# [13] = target: Nuclear receptor ROR-gamma (Homo sapiens) (UniProt P51449); assay: qHTS assay for small molecule antagonists of the retinoid-related orphan receptor gamma (ROR-gamma) signaling pathway (AID 651802);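 note: CHO cells with doxycycline-induced ROR-gamma expression; luciferase reporter luminescence driven by ROR response element; series mostly up to about 92 µM; nearly all actives have a fitted effect of over 60% in size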
# Summary of the method: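 Antagonism is scored as a fall in luminescence from a RORE-luciferase reporter in CHO cells expressing ROR under a TET-inducible promoter, measured 16hr after doxycycline induction in the presence of compound.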
# [14] = qHTS assay to identify small molecules that stimulate interleukin-8 (IL-8) secretion (AID 651758; active = well fitted activation curve with a large enough effect in the signal ratio; the % refers to the signal ratio)
# Summary of the method: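 Secreted IL-8 measured by TR-FRET sandwich (cryptate and XL665 antibodies) from THP-1 cells exposed to compound overnight (16 hrs, 37 C).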
# Sequence of Nuclear receptor ROR-gamma (Homo sapiens) (P51449 whole entry, looked up): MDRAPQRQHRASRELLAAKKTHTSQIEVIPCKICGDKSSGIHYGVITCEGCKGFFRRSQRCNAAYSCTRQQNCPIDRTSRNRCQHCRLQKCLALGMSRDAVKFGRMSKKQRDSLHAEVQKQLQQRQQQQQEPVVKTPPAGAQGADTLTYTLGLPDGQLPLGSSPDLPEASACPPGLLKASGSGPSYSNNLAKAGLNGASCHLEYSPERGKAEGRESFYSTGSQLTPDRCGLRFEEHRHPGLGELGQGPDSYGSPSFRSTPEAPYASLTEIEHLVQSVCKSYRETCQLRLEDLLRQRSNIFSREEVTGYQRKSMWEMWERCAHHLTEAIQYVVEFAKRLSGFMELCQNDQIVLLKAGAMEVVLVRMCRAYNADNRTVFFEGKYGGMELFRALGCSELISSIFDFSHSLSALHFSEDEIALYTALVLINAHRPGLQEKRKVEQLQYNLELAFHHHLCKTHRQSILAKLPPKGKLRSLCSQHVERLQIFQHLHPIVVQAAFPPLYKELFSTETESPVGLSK
# Sequence of Luciferin 4-monooxygenase (Photinus pyralis) (P08659 whole entry, looked up): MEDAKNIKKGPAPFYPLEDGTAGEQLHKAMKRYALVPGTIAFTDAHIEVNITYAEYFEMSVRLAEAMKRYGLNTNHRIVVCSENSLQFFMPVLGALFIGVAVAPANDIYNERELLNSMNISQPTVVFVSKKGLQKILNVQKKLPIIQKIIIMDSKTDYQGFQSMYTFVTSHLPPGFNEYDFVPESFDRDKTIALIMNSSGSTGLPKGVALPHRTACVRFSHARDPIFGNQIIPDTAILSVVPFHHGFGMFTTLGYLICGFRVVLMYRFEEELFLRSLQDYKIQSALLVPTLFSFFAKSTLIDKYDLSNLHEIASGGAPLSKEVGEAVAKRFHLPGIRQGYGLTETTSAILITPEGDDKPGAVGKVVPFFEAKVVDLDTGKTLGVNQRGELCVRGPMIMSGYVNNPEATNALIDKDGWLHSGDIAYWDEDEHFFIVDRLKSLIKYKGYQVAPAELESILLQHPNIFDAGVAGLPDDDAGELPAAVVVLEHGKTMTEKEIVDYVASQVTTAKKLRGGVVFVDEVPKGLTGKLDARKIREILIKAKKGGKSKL
# Sequence of Tumor necrosis factor (Homo sapiens) (P01375 whole entry, looked up): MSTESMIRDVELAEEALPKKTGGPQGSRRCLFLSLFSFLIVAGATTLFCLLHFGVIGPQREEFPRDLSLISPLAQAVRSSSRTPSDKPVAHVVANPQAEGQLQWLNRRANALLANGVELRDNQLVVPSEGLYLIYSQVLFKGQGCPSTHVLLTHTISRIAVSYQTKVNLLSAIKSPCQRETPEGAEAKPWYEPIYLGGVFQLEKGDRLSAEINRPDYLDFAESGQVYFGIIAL
# Sequence of Peroxisome proliferator-activated receptor alpha (Homo sapiens) (Q07869 whole entry, looked up): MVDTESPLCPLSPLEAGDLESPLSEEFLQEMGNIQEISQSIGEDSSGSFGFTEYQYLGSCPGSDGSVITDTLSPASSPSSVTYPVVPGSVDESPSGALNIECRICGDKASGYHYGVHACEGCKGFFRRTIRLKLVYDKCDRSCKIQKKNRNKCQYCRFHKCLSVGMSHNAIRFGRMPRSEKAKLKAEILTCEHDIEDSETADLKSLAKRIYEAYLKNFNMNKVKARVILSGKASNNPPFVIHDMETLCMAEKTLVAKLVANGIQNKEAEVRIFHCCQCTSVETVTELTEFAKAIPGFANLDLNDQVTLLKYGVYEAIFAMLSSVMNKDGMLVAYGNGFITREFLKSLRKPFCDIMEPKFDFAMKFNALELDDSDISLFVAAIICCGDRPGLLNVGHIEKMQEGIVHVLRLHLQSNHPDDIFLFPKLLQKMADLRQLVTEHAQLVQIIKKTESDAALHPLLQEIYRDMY
compound,measurement,setting,value
[Cl][Pt][Cl],Potency,[1],inactive
CCNC(C)Cc1cccc(C(F)(F)F)c1 (stereo not given),Potency,[1],inactive
same,Potency,[2],inactive
same,Potency,[3],inactive
same,Potency,[4],inactive
CCON=O,Potency,[1],inactive
same,Potency,[2],inactive
same,Potency,[3],inactive
same,Potency,[4],inactive
CCC1(C)CC(=O)NC(=O)C1,Potency,[1],inactive
same,Potency,[2],inactive
same,Potency,[3],inactive
same,Potency,[4],inactive
C#CC(C)(O)CC (stereo not given),Potency,[1],inactive
same,Potency,[2],inactive
same,Potency,[3],inactive
CNC(=O)OCC[N+](C)(C)C,Potency,[1],inactive
same,Potency,[2],inactive
same,Potency,[3],inactive
same,Potency,[4],inactive
[N-]=[N+]=CC(=O)OCC(N)C(=O)O (stereo not given),Potency,[1],inactive
same,Potency,[2],inactive
same,Potency,[3],inactive
same,Potency,[4],inactive
CC(N)Cc1ccc(O)cc1 (stereo not given),Potency,[1],inactive
same,Potency,[2],inactive
same,Potency,[3],9.07 µM (active)
same,Potency,[4],inactive
CNC(C)C(O)c1ccc(O)cc1 (stereo not given),Potency,[1],inactive
same,Potency,[2],inactive
same,Potency,[3],2.28 µM (active)
same,Potency,[4],inactive
COC1=CC=C2[C@H]3Cc4ccc(OC)c5c4[C@@]2(CCN3C)[C@H]1O5,Potency,[1],inactive
same,Potency,[2],inactive
same,Potency,[3],inactive
same,Potency,[4],inactive
O=C1CN(O)C(c2ccccc2)=c2cc(Cl)ccc2=N1,Potency,[1],inactive
same,Potency,[2],inactive
same,Potency,[3],inactive
same,Potency,[4],inactive
CCN(CC)C(=O)/C(Cl)=C(\C)OP(=O)(OC)OC,Potency,[1],inactive
same,Potency,[2],inactive
Cc1ccccc1-n1c(C)nc2ccccc2c1=O,Potency,[1],inactive
c1cc2c(c(NC3=NCCN3)c1)CCCC2,Potency,[1],inactive
same,Potency,[2],inactive
same,Potency,[3],inactive
same,Potency,[4],inactive
CCC(N)Cc1c[nH]c2ccccc12 (stereo not given),Potency,[1],inactive
same,Potency,[2],inactive
same,Potency,[3],inactive
same,Potency,[4],inactive
CC(=O)O[C@H]1CC[C@H]2[C@@H]3CCC4=CC(=O)CCC4=C3C=C[C@]12C,Potency,[1],inactive
same,Potency,[2],inactive
same,Potency,[3],8.09 µM (active)
same,Potency,[4],inactive
S=C(S)N1CCNCC1,Potency,[1],inactive
same,Potency,[2],inactive
same,Potency,[3],inactive
CNC1(c2ccccc2Cl)CCCCC1=O (stereo not given),Potency,[1],inactive
same,Potency,[2],inactive
same,Potency,[3],inactive
same,Potency,[4],inactive
C[N+]1(C)CCCCC1COC(=O)C(O)(c1ccccc1)c1ccccc1 (stereo not given),Potency,[1],inactive
same,Potency,[2],inactive
same,Potency,[3],inactive
same,Potency,[4],inactive
O[C@H]1[C@H]2[C@H](O)CCCN2C[C@H]1O,Potency,[1],inactive
same,Potency,[2],inactive
same,Potency,[3],inactive
same,Potency,[4],inactive
CCC1(c2ccccc2)C(=O)NC(=O)NC1=O,Potency,[1],inactive
same,Potency,[2],inactive
same,Potency,[3],inactive
same,Potency,[4],inactive
CCOc1ccc2c3c1O[C@H]1[C@@H](O)C=C[C@H]4[C@@H](C2)N(C)CC[C@@]341,Potency,[1],inactive
same,Potency,[2],inactive
same,Potency,[3],16.1 µM (active)
C=CCC1(C(C)CCC)C(=O)N=C(S)NC1=O (stereo not given),Potency,[1],inactive
same,Potency,[2],inactive
same,Potency,[3],inactive
CCCCNCC(O)c1ccc(O)cc1 (stereo not given),Potency,[1],inactive
same,Potency,[2],inactive
same,Potency,[3],1.81 µM (active)
CC(=O)OO,Potency,[1],inactive
same,Potency,[2],inactive
same,Potency,[3],inactive
CC(Cc1ccccc1)NC=O (stereo not given),Potency,[1],inactive
same,Potency,[2],inactive
same,Potency,[3],inactive
NCC(O)c1cccc(O)c1 (stereo not given),Potency,[1],inactive
same,Potency,[2],inactive
same,Potency,[3],inactive
CN1CCCC(=C(c2cccs2)c2cccs2)C1,Potency,[1],inactive
same,Potency,[2],inactive
same,Potency,[3],inactive
same,Potency,[4],inactive
C=CCN1CC[C@]23c4c5ccc(O)c4O[C@H]2[C@@H](O)C=C[C@H]3[C@H]1C5,Potency,[1],inactive
same,Potency,[2],inactive
same,Potency,[3],inactive
c1csc(C2(N3CCCCC3)CCCCC2)c1,Potency,[1],inactive
same,Potency,[2],inactive
same,Potency,[3],inactive
same,Potency,[4],inactive
CCCC(C)C1(CC)C(=O)NC(=O)NC1=O (stereo not given),Potency,[1],inactive
same,Potency,[2],inactive
same,Potency,[3],inactive
O=C(NC(=O)c1c(F)cccc1F)Nc1ccc(Cl)c(Oc2ncc(C(F)(F)F)cc2Cl)c1,Potency,[1],inactive
same,Potency,[2],inactive
same,Potency,[3],inactive
same,Potency,[4],inactive
CCC1(c2ccccc2)C(=O)NC(=O)N(C)C1=O (stereo not given),Potency,[1],inactive
same,Potency,[2],inactive
same,Potency,[3],inactive
CN1C2CCC1CC(OC(c1ccccc1)c1ccc(Cl)cc1)C2 (stereo not given),Potency,[1],inactive
same,Potency,[2],20.3 µM (active)
same,Potency,[3],25.6 µM (active)
same,Potency,[4],inactive
O=[N+]([O-])c1ccccc1,Potency,[1],inactive
same,Potency,[2],inactive
same,Potency,[3],inactive
same,Potency,[4],inactive
same,Potency,[5],inactive
same,activation,[6],2.6% and -2.69%
same,activation,[7],-0.285% and -0.296%
same,Potency,[8],inactive
same,Potency,[9],inactive
same,outcome,[10],inactive
same,activation,[11],-1.49% and 0.199%
same,max response,[12],0.135% and -4.33%
same,Potency,[13],inactive
Oc1cccc[c]1[Hg][Cl],Potency,[1],10.2 µM (active)
same,Potency,[2],1.28 µM (active)
same,Potency,[3],0.642 µM (active)
same,Potency,[4],4.46 µM (active)
CCC1(CC)C(=O)NC(=O)N(C)C1=O,Potency,[1],inactive
same,Potency,[2],inactive
same,Potency,[3],inactive
same,Potency,[4],inactive
O=P(O)(O)C(Cl)(Cl)P(=O)(O)O,Potency,[1],inactive
same,Potency,[2],inactive
same,Potency,[3],inactive
same,Potency,[4],inactive
ClC(Cl)(Cl)Cl,Potency,[1],inactive
same,Potency,[2],inactive
same,Potency,[3],inactive
same,Potency,[4],inactive
same,Potency,[5],inactive
same,activation,[6],-0.523% and 1.98%
same,activation,[7],2.09% and -0.921%
same,Potency,[8],inactive
same,Potency,[9],inactive
same,outcome,[10],inactive
same,Potency,[14],inactive
same,activation,[11],-0.636% and 0.214%
same,max response,[12],-1.24% and -4.01%
same,Potency,[13],inactive
O=C(OCCN1CCCCC1)C(O)(c1ccccc1)c1ccccc1,Potency,[1],inactive
same,Potency,[2],inactive
same,Potency,[3],inactive
same,Potency,[4],inactive
